Results filed as inconclusive are left out. Calls of active or inactive are those of the source. Unless noted, the call rests on the fitted dose curve.
Columns and labels:
[1] = Nuclear factor erythroid 2-related factor 2/antioxidant responsive element (Nrf2/ARE) small molecule agonists: qHTS cell viability counter screen in human keratinocytes (AID 1919968; active means well fitted curve in the direction sought with a large enough effect in the repeat runs; an effect the other way counts as inactive or inconclusive; further: nearly all actives have a fitted effect of over 55% in size)
In short: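 KeratinoSens HaCaT cells, 1,500/well, preincubated 5 h, then exposed to compounds in DMSO for 23 h at 37 C/5% CO2. Viability read as CellTiter-Fluor fluorescence after 1 h, in the same wells as the ARE-luciferase read.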

[2] = target: Gonadotropin-releasing hormone receptor (Homo sapiens) (UniProt P30968); assay: Human gonadotropin-releasing hormone receptor (GnRHR) small molecule agonists, calcium flux assay in GnRHR-HEK293 cells (AID 1920063); further: nearly all actives have a fitted effect of over 35% in size
Chain of Gonadotropin-releasing hormone receptor (Homo sapiens) (P30968 whole entry, looked up): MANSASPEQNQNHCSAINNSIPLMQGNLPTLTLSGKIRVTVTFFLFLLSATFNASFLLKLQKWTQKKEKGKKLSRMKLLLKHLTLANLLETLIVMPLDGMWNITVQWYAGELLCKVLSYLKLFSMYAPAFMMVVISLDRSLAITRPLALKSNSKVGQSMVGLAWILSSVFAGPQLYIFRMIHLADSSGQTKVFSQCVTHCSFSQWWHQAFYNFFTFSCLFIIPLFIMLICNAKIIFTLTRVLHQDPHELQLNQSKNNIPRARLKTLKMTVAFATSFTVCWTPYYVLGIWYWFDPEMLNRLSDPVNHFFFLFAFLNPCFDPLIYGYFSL
In short: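 HEK293 cells stably expressing human GnRHR were dye-loaded for 1 h at 37 C. Compound was added in agonist mode and fluorescence (Ex/Em 480/540) recorded kinetically for 3 min. Fifteen concentrations, triplicates.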

[3] = target: KiSS-1 receptor (Homo sapiens) (UniProt Q969F8); assay: Human kisspeptin (KISS1R) small molecule agonists, calcium flux assay in KISS1R-HEK293 cells (AID 1920064; active means well fitted curve in the direction sought with a large enough effect in the repeat runs; an effect the other way counts as inactive or inconclusive)
Chain of KiSS-1 receptor (Homo sapiens) (Q969F8 whole entry, looked up): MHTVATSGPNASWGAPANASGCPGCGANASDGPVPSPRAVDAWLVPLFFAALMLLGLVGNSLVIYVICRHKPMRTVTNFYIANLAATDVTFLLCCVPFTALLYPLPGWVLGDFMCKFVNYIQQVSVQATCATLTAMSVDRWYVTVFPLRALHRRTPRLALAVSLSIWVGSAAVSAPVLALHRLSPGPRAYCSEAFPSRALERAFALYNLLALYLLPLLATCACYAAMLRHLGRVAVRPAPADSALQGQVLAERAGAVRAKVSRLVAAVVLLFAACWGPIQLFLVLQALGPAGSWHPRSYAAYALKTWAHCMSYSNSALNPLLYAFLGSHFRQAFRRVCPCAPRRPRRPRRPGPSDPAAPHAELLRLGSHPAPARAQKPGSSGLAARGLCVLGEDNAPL
In short: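 HEK293 cells stably expressing human KISS1R were loaded with calcium dye for 1 h at 37 C, then given compound; fluorescence (Ex/Em 480/540) was read kinetically for 3 min. Fifteen concentrations, triplicate.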

[4] = G protein-coupled receptor (GPCR) small molecule agonists, calcium flux assay: HEK293 wild type cell line counter screen (AID 1920065)
In short: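 Wild-type HEK293 cells plated 18 h, loaded with calcium dye 1 h at 37 C, then compounds added in agonist mode (ATP as positive control). Kinetic fluorescence Ex/Em 480/540 recorded 3 min at 1 sec intervals; 15 concentrations, triplicate.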

[5] = p53 small molecule agonists, cell-based qHTS assay with human liver microsomes (AID 1963577);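 further: p53 response element beta-lactamase reporter cells with liver microsomes plus NADPH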
In short: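 HLM-supplemented p53RE-bla reporter assay: 16 h compound exposure at 37 C, microsomes and NADPH each 0.5 mg/mL final, read by fluorescence intensity.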

[6] = p53 small molecule agonists, cell-based qHTS assay with rat liver microsomes (AID 1963578)
In short: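 Quantitative HTS of the Tox21 10K library: p53RE-bla cells, rat liver microsomes plus NADPH at 0.5 mg/mL final each, 16 h at 37 C, beta-lactamase fluorescence detection.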

[7] = p53 small molecule agonists, cell-based qHTS assay with human liver microsomes: qHTS cell viability counter screen (AID 1963579); further: nearly all actives have a fitted effect of over 45% in size
In short: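 Viability of p53RE-bla cells is measured as CellTiter-Glo luminescence following a 16 h, 37 C incubation with compound, liver microsomes from human donors and NADPH.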

[8] = p53 small molecule agonists, cell-based qHTS assay with rat liver microsomes: qHTS cell viability counter screen (AID 1963580); further: nearly all actives have a fitted effect of over 45% in size
In short: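 p53RE-bla HCT-116 cells (4,000/well) rested 5 h at 37 C, then given Tox21 compounds in DMSO with rat liver microsomes (0.5 mg/mL final) plus NADPH (0.5 mg/mL final) for 16 h at 37 C. Viability read by CellTiter-Glo luminescence after 30 min at room temperature.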

[9] = p53 small molecule agonists, cell-based qHTS assay: qHTS cell viability counter screen (AID 1963581); further: nearly all actives have a fitted effect of over 45% in size
In short: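 p53RE-bla HCT-116 cells, compounds added 5 h after plating and incubated 16 h at 37 C. Cytotoxicity measured in the same wells as intracellular ATP by CellTiter-Glo luminescence after 30 min at room temperature.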

[10] = p53 small molecule agonists, cell-based qHTS assay (AID 1963582; active means well fitted activation curve with a large enough effect in the signal ratio in the repeat runs, not every such curve was filed as active; the % refers to the signal ratio)
In short: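 p53RE-bla reporter cells, compounds added in DMSO after 5 h plating, incubated 16 h at 37 C. Beta-lactamase read via 2 h room-temperature LiveBLAzer B/G FRET substrate, fluorescence intensity.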

[11] = target: 5-hydroxytryptamine receptor 2A (Homo sapiens) (UniProt P28223); assay: 5-hydroxytryptamine receptor 2A (HTR2A) small molecule antagonists, cell-based qHTS assay (AID 1963586); further: nearly all actives have a fitted effect of over 45% in size
Chain of 5-hydroxytryptamine receptor 2A (Homo sapiens) (P28223 whole entry, looked up): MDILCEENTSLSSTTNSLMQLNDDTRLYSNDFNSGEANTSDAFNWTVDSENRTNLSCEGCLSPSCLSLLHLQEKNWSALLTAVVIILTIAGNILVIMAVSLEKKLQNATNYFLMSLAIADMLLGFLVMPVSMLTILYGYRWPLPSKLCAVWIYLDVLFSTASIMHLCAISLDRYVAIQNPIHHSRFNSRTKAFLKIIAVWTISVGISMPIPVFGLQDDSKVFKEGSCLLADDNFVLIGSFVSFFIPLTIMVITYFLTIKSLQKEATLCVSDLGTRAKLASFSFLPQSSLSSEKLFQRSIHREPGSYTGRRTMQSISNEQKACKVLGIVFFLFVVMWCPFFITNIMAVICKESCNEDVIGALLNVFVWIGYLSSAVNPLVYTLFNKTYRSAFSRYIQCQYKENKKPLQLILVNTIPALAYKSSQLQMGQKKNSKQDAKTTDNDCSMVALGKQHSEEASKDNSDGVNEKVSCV
In short: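 Antagonist-mode intracellular calcium assay: DOI (4 nM) added after 5 min compound pre-incubation at room temperature to dye-loaded HTR2A-CHO cells. Fluorescence followed for 3 min, sampled every second.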

[12] = target: Muscarinic acetylcholine receptor M1 (Homo sapiens) (UniProt P11229); assay: Cholinergic receptor muscarinic 1 (CHRM1) small molecule antagonists, cell-based qHTS assay (AID 1963588); further: nearly all actives have a fitted effect of over 40% in size
Chain of Muscarinic acetylcholine receptor M1 (Homo sapiens) (P11229 whole entry, looked up): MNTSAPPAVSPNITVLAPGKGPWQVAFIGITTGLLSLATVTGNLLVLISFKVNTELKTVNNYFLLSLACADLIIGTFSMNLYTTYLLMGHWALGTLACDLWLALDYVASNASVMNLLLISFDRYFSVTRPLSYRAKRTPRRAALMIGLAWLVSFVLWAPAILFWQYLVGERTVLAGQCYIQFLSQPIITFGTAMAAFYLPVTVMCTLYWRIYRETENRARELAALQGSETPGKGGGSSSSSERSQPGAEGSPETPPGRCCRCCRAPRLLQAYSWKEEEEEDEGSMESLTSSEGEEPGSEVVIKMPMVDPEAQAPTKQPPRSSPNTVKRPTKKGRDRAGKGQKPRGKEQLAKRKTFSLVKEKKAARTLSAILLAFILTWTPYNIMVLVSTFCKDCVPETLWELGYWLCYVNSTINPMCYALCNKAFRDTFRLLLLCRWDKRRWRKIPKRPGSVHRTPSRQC
In short: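 CHRM1-CHO calcium-flux assay, antagonist mode. Cells were seeded 18 h, dye-loaded 1 h at 37 C and given compound for 5 min at RT, then acetylcholine was added at 50nM. FDSS fluorescence was read 3 min; 15 concentrations, three runs.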

[13] = target: Muscarinic acetylcholine receptor M1 (Homo sapiens) (UniProt P11229); assay: Cholinergic receptor muscarinic 1 (CHRM1) small molecule agonists, cell-based qHTS assay (AID 1963589); further: nearly all actives have a fitted effect of over 35% in size
In short: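 CHO cells stably expressing human CHRM1 were loaded with calcium dye for 1 h at 37 C, then compound was added in agonist mode. Intracellular calcium fluorescence was followed kinetically at 1 s intervals. Fifteen concentrations were tested in three independent runs.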

[14] = cAMP Responsive Elements (CRE) small molecule agonists, cell-based qHTS assay (AID 1963590)
In short: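 CRE-bla HEK 293T cells, 2,000/well in DMEM with 10% dialyzed FBS and 25 mM HEPES, pre-incubated 18 h at 37 C, then exposed to compound 3 h at 37 C. Beta-lactamase reporter read with LiveBLAzer B/G FRET substrate after 2 h at room temperature.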

[15] = cAMP Responsive Elements (CRE) small molecule antagonists, cell-based qHTS assay (AID 1963591; active means well fitted inhibition curve with a large enough effect in the signal ratio in the repeat runs, not every such curve was filed as active; the % refers to the signal ratio)
In short: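 CRE-bla HEK293T cells plated 18 h, then given compound plus NKH477 at 0.25 uM final for 3 h at 37C. Beta-lactamase reporter read with LiveBLAzer B/G FRET substrate after 2 h at room temperature.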

[16] = target: Beta-2 adrenergic receptor (Homo sapiens) (UniProt P07550); assay: Adrenergic beta2 receptor (ADRB2) small molecule antagonists, cell-based qHTS assay (AID 1963592); further: series mostly up to about 92 µM; nearly all actives have a fitted effect of over 50% in size
Chain of Beta-2 adrenergic receptor (Homo sapiens) (P07550 whole entry, looked up): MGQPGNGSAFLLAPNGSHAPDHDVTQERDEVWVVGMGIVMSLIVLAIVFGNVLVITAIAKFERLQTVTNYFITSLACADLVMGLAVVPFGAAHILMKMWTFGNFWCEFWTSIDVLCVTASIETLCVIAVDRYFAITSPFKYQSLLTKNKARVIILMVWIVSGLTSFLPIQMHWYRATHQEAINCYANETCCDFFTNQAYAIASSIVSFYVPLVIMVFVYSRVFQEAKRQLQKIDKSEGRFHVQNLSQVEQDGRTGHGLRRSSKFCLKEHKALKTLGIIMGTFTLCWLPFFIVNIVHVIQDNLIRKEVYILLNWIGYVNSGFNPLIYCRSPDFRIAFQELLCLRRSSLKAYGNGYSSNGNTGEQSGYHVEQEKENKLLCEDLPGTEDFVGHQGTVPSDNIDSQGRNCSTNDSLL
In short: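 Cells (CHO, stable ADRB2 overexpression) incubated 18-20hr at 37C; compounds added from DMSO; agonist mix (1nM isoproterenol, 100uM IBMX, 25uM Ro-20-1724) added; 0.5hr RT; d2-cAMP and anti-cAMP-cryptate added; 1hr RT; 665/615 nm read.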

[17] = target: Beta-2 adrenergic receptor (Homo sapiens) (UniProt P07550); assay: Adrenergic beta2 receptor (ADRB2) small molecule agonists, cell-based qHTS assay (AID 1963593);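 further: CHO cells stably overexpressing human ADRB2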
In short: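 CHO cells stably over-expressing ADRB2 were plated overnight at 37C, then dosed with compounds plus a stimulation mix containing 100uM IBMX and 25uM Ro-20-1724 for 0.5hr at room temperature. cAMP was measured by HTRF competition, 1hr.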

[18] = target: D(2) dopamine receptor (Homo sapiens) (UniProt P14416); assay: Dopamine D2 receptor (DRD2) small molecule agonists, cell-based qHTS assay (AID 1963594); further: nearly all actives have a fitted effect of over 35% in size
Chain of D(2) dopamine receptor (Homo sapiens) (P14416 whole entry, looked up): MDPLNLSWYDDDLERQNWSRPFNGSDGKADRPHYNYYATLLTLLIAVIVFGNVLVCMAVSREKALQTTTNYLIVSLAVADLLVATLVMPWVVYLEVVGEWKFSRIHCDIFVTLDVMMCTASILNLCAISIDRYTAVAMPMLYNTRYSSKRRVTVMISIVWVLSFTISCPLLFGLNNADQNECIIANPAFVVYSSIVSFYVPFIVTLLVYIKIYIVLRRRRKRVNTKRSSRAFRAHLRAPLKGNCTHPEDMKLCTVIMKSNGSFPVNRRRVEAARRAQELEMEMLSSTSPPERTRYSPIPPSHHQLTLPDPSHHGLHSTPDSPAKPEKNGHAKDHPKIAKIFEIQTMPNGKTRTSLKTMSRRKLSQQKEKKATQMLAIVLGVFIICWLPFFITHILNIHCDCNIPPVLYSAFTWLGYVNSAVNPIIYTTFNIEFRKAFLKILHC
In short: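 HEK293 cells stably expressing DRD2 were cultured 24 h at 37 C, then given Ro20-1724 (0.1 mM final) and compounds for 10 min at room temperature. NKH477 (200nM) was then added for 30 min. cAMP was read by HTRF.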

[19] = target: D(2) dopamine receptor (Homo sapiens) (UniProt P14416); assay: Dopamine D2 receptor (DRD2) small molecule antagonists, cell-based qHTS assay (AID 1963595; active means well fitted inhibition curve with a large enough effect in the signal ratio in the repeat runs, with a control signal flat; the % refers to the signal ratio)
In short: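 Human DRD2 antagonist qHTS measuring cAMP by HTRF. The cells are exposed to compound for 10 min, then to NKH477 (200 nM) and quinpirole (12 nM) for 30 min at RT, with Ro20-1724 (0.1 mM) present throughout.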

[20] = target: 5-hydroxytryptamine receptor 2A (Homo sapiens) (UniProt P28223); assay: 5-hydroxytryptamine receptor 2A (HTR2A) small molecule agonists, cell-based qHTS assay (AID 1963587); further: nearly all actives have a fitted effect of over 30% in size
In short: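 HTR2A-CHO cells, plated 18 h at 37 C/5% CO2, dye-loaded 1 h at 37 C; compounds in DMSO added by pin tool (agonist mode). Intracellular calcium flux read as kinetic fluorescence on FDSS over 2 min at 1 s intervals.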

Measured: Potency

N#CCBr
inactive: [1] | [2] | [3] | [4] | [5] | [6] | [7] | [8] | [9] | [10] | [11] | [12] | [13] | [14] | [15] | [16] | [17] | [18] | [19]

N#Cc1ccncc1
inactive: [1] | [2] | [3] | [4] | [5] | [6] | [7] | [8] | [9] | [11] | [20] | [13] | [14] | [15] | [17]

CN(C)P(=O)(N(C)C)N(C)C
inactive: [1] | [2] | [3] | [4] | [5] | [6] | [7] | [8] | [9] | [10] | [11] | [20] | [12] | [14] | [15] | [17] | [18] | [19]

Nc1cccc(Cl)c1
inactive: [1] | [2] | [3] | [4] | [5] | [6] | [7] | [8] | [9] | [10] | [11] | [20] | [12] | [13] | [14] | [15] | [16] | [17] | [18] | [19]

O=c1n(Cl)c(=O)n(Cl)c(=O)n1Cl
inactive: [1] | [2] | [3] | [4] | [5] | [6] | [7] | [8] | [9] | [10] | [11] | [20] | [12] | [13] | [14] | [15] | [16] | [17] | [18] | [19]

COc1ccc(CO)cc1
inactive: [1] | [2] | [3] | [4] | [5] | [6] | [7] | [8] | [9] | [10] | [11] | [20] | [12] | [14] | [15] | [16] | [18] | [19]

CC(=NC#N)N(C)Cc1ccc(Cl)nc1
inactive: [1] | [2] | [3] | [4] | [5] | [6] | [7] | [8] | [9] | [10] | [11] | [20] | [12] | [14] | [15] | [16] | [17] | [18] | [19]

ClC1=C(Cl)[C@]2(Cl)[C@@H]3[C@@H](Cl)[C@H](Cl)C[C@@H]3[C@@]1(Cl)C2(Cl)Cl
inactive: [1] | [2] | [3] | [4] | [5] | [6] | [7] | [8] | [9] | [10] | [11] | [13] | [14] | [15] | [16] | [17] | [18] | [19]

C=CC(=O)OCCCCCC(C)C
inactive: [1] | [2] | [3] | [4] | [5] | [6] | [7] | [8] | [9] | [10] | [11] | [20] | [12] | [13] | [14] | [15] | [17] | [18] | [19]

CC(=[OH+])/C=C(/C)[O-].CC(=[OH+])/C=C(\C)[O-].CC(=[OH+])/C=C(\C)[O-].[Al]
inactive: [1] | [2] | [3] | [4] | [5] | [6] | [7] | [8] | [9] | [10] | [11] | [20] | [12] | [13] | [14] | [15] | [16] | [18] | [19]

COc1cc(OC)nc(Oc2cccc(Oc3nc(OC)cc(OC)n3)c2C(=O)O)n1
inactive: [1] | [2] | [3] | [4] | [5] | [6] | [7] | [8] | [9] | [10] | [11] | [20] | [12] | [13] | [14] | [15] | [16] | [18] | [19]

N#CS
inactive: [1] | [2] | [3] | [4] | [5] | [6] | [7] | [8] | [9] | [10] | [11] | [20] | [12] | [13] | [14] | [15] | [16] | [17] | [18] | [19]

O=c1c2ccccc2c(=O)c2c1cc(Cl)c1[nH]c3c([nH]c12)c(Cl)cc1c(=O)c2ccccc2c(=O)c13
inactive: [1] | [2] | [3] | [4] | [5] | [6] | [7] | [8] | [9] | [10] | [11] | [20] | [12] | [13] | [14] | [15] | [16] | [17] | [18] | [19]

ClC1(Cl)C2(Cl)C3(Cl)C4(Cl)C(Cl)(Cl)C5(Cl)C3(Cl)C1(Cl)C5(Cl)C24Cl (stereo not drawn)
inactive: [1] | [2] | [3] | [4] | [5] | [6] | [7] | [8] | [9] | [10] | [11] | [20] | [12] | [14] | [15] | [16] | [18]

CCn1cc[n+](C)c1C
inactive: [1] | [2] | [3] | [4] | [7] | [8] | [9] | [11] | [20] | [12] | [13] | [14] | [15] | [16] | [17] | [18] | [19]

— PubChem BioAssay (Tox21)
